Data: PubChem BioAssay AID1159580 (chemical genetic matrix, 2015)
In all, about 5,500 compounds went through this assay and about 2,000 (36%) were called active. Roughly 18% stayed inconclusive and do not appear here. Cut-off read from the data, not from the text of the source: active = normalized growth mostly below about 0.91 (no sharp cut-off); inconclusive = no clear call, values can overlap the other calls; inactive = mostly above about 0.92. The list shows a part of the results.

Assay: chemical genetic growth profiling, strain panel (AID 1159580);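 note: tested at 20 µM; growth read once vehicle control cultures reached saturation at 30 °C; 1 = growth at the plate median or of vehicle wells; lower values mean less growth of the strain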
Settings: S. cerevisiae deletion strains, growth OD
[1] = locus YAL040C, strain CLN3, stronger effect = lower value
[2] = locus YCL061C, strain MRC1 (second series), stronger effect = lower value
[3] = locus YDR150W, strain NUM1, stronger effect = lower value
[4] = locus YER002W, strain NOP16, stronger effect = lower value
[5] = locus YNL175C, strain NOP13, stronger effect = lower value
[6] = locus YNL197C, strain WHI3, stronger effect = lower value
[7] = locus YNL224C, strain SQS1, stronger effect = lower value
[8] = locus YOR083W, strain WHI5 (second series), stronger effect = lower value
[9] = locus YPL241C, strain CIN2, stronger effect = lower value

Measured: normalized growth

NCCCC(O)(P(=O)(O)O)P(=O)(O)O
active: locus YPL051W, strain arl3, stronger effect = lower value 0.899
inactive: locus YAL021C, strain ccr4, stronger effect = lower value 0.993 | locus YAL026C, strain drs2, stronger effect = lower value 0.983 | locus YAL030W, strain snc1, stronger effect = lower value 0.993 | locus YBL061C, strain skt5, stronger effect = lower value 0.978 | locus YBR009C, strain hhf1, stronger effect = lower value 0.988 | locus YBR023C, strain chs3, stronger effect = lower value 0.992 | locus YBR171W, strain sec66, stronger effect = lower value 0.953 | locus YBR231C, strain swc5, stronger effect = lower value 0.977 | locus YBR279W, strain paf1, stronger effect = lower value 0.981 | locus YCL011C, strain gbp2, stronger effect = lower value 0.997 | locus YCL016C, strain dcc1, stronger effect = lower value 0.984 | locus YCL061C, strain MRC1, stronger effect = lower value 0.976 | locus YCL069W, strain vba3, stronger effect = lower value 0.991 | locus YCR088W, strain abp1, stronger effect = lower value 0.972 | locus YDL005C, strain med2, stronger effect = lower value 0.99 | locus YDL040C, strain nat1, stronger effect = lower value 0.989 | locus YDR001C, strain nth1, stronger effect = lower value 0.983 | locus YDR069C, strain doa4, stronger effect = lower value 1 | locus YDR137W, strain rgp1, stronger effect = lower value 1 | locus YDR159W, strain sac3, stronger effect = lower value 1 | locus YDR195W, strain ref2 0.943 | locus YDR297W, strain sur2, stronger effect = lower value 0.991 | locus YDR334W, strain swr1, stronger effect = lower value 0.967 | locus YDR335W, strain msn5, stronger effect = lower value 0.99 | locus YDR392W, strain spt3, stronger effect = lower value 0.964 | locus YEL003W, strain gim4, stronger effect = lower value 0.989 | locus YEL037C, strain rad23, stronger effect = lower value 0.978 | locus YEL061C, strain CIN8 (second series), stronger effect = lower value 0.973 | locus YER015W, strain faa2, stronger effect = lower value 0.987 | locus YER016W, strain bim1, stronger effect = lower value 0.984 | locus YER111C, strain swi4, stronger effect = lower value 0.978 | locus YER155C, strain BEM2 (second series), stronger effect = lower value 0.968 | locus YFR010W, strain ubp6, stronger effect = lower value 0.968 | locus YGL167C, strain pmr1, stronger effect = lower value 0.98 | locus YGL173C, strain kem1, stronger effect = lower value 0.959 | locus YGL227W, strain vid30, stronger effect = lower value 0.97 | locus YGL240W, strain doc1, stronger effect = lower value 0.995 | locus YGL253W, strain hxk2, stronger effect = lower value 0.977 | locus YHR013C, strain ard1, stronger effect = lower value 0.97 | locus YHR027C, strain rpn1, stronger effect = lower value 0.983 | locus YHR030C, strain SLT2, stronger effect = lower value 0.979 | locus YHR079C, strain IRE1, stronger effect = lower value 0.968 | locus YHR142W, strain chs7, stronger effect = lower value 0.972 | locus YJL092W, strain hpr5, stronger effect = lower value 0.972 | locus YJL095W, strain BCK1 (second series), stronger effect = lower value 0.985 | locus YJL095W, strain BCK1, stronger effect = lower value 1 | locus YJL115W, strain asf1, stronger effect = lower value 0.976 | locus YJL129C, strain trk1, stronger effect = lower value 0.964 | locus YJL154C, strain vps35, stronger effect = lower value 0.974 | locus YJL164C, strain tpk1, stronger effect = lower value 0.996 | locus YJL166W, strain qcr8, stronger effect = lower value 1 | locus YJL187C, strain SWE1, stronger effect = lower value 0.991 | locus YJR066W, strain TOR1, stronger effect = lower value 0.952 | locus YKL160W, strain elf1, stronger effect = lower value 0.99 | locus YKR026C, strain gcn3, stronger effect = lower value 0.98 | locus YKR091W, strain srl3, stronger effect = lower value 0.981 | locus YLL001W, strain dnm1, stronger effect = lower value 0.987 | locus YLL026W, stronger effect = lower value 0.995 | locus YLL041C, strain sdh2, stronger effect = lower value 1.01 | locus YLR027C, strain aat2, stronger effect = lower value 1 | locus YLR113W, strain HOG1, stronger effect = lower value 1 | locus YLR221C, strain rsa3, stronger effect = lower value 0.99 | locus YLR258W, strain gsy2, stronger effect = lower value 0.998 | locus YLR262C, strain YPT6 (second series), stronger effect = lower value 0.973 | locus YLR320W, strain mms22, stronger effect = lower value 0.987 | locus YLR342W, strain FKS1, stronger effect = lower value 0.978 | locus YLR357W, strain rsc2, stronger effect = lower value 0.975 | locus YLR370C, strain arc18, stronger effect = lower value 0.976 | locus YLR384C, strain iki3, stronger effect = lower value 0.978 | locus YML120C, strain ndi1, stronger effect = lower value 0.989 | locus YMR058W, strain fet3, stronger effect = lower value 0.977 | locus YMR125W, strain sto1, stronger effect = lower value 0.978 | locus YMR129W, stronger effect = lower value 0.99 | locus YMR205C, strain PFK2, stronger effect = lower value 0.996 | locus YMR231W, strain pep5, stronger effect = lower value 0.962 | locus YNL071W, strain lat1, stronger effect = lower value 0.985 | locus YNL183C, strain NPR1, stronger effect = lower value 0.978 | locus YNL209W, strain ssb2, stronger effect = lower value 0.982 | locus YNL248C, strain rpa49, stronger effect = lower value 0.985 | locus YNL322C, strain KRE1 (second series), stronger effect = lower value 0.98 | locus YNR049C, strain mso1, stronger effect = lower value 0.987 | locus YOR001W, strain rrp6, stronger effect = lower value 0.983 | locus YOR070C, strain gyp1, stronger effect = lower value 0.972 | locus YOR080W, strain dia2, stronger effect = lower value 0.979 | locus YOR083W, strain WHI5, stronger effect = lower value 0.99 | locus YOR106W, strain vam3, stronger effect = lower value 0.956 | locus YOR231W, strain MKK1, stronger effect = lower value 0.989 | locus YOR265W, strain rbl2, stronger effect = lower value 0.995 | locus YOR270C, strain vph1, stronger effect = lower value 0.965 | locus YOR290C, strain snf2, stronger effect = lower value 0.98 | locus YPL078C, strain atp4, stronger effect = lower value 0.976 | locus YPL106C, strain sse1, stronger effect = lower value 0.983 | locus YPL240C, strain hsp82, stronger effect = lower value 0.992 | locus YPL256C, strain CLN2, stronger effect = lower value 0.973

CP(=O)(O)CCCN
inactive: [1] 1 | [2] 1 | [3] 0.983 | [4] 0.994 | locus YNL153C, strain GIM3, stronger effect = lower value 0.99 | [5] 0.996 | [6] 1.02 | [7] 0.98 | [8] 1.01 | [9] 0.989

NCCCP(=O)(O)O
inactive: [1] 1.04 | [2] 0.998 | [3] 1.01 | locus YDR363W, strain ESC2, stronger effect = lower value 0.956 | [4] 0.981 | locus YGR229C, strain SMI1, stronger effect = lower value 0.984 | [5] 0.978 | [6] 0.979 | [7] 1 | [8] 0.98 | locus YPL055C, strain LGE1, stronger effect = lower value 1.02 | [9] 0.995
